Laboratory results taken from PubChem BioAssay (NCATS).
Inconclusive results are not listed. Activity calls are given as the source filed them. Calls follow the shape of the full dose curve.

Each compound was assayed against Cytochrome P450 1A2 (Homo sapiens) (UniProt P05177) (assay: p450-cyp1a2 (AID 410)). Settings: recombinant CYP1A2, luciferin-ME demethylation, luminescence; series mostly up to 57 µM.
Summary of the method: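 Luminescent readout of luciferin formed from Luciferin-ME by human CYP1A2; data normalized against complete inhibition by 57 uM furafylline. Enzyme 20nM, substrate 100uM at Km, 100mM KPO4 buffer, 60 min reaction at room temperature.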
Potency is read from the fitted curve at half-maximal effect.

Chain of Cytochrome P450 1A2 (Homo sapiens) (P05177 whole entry, looked up): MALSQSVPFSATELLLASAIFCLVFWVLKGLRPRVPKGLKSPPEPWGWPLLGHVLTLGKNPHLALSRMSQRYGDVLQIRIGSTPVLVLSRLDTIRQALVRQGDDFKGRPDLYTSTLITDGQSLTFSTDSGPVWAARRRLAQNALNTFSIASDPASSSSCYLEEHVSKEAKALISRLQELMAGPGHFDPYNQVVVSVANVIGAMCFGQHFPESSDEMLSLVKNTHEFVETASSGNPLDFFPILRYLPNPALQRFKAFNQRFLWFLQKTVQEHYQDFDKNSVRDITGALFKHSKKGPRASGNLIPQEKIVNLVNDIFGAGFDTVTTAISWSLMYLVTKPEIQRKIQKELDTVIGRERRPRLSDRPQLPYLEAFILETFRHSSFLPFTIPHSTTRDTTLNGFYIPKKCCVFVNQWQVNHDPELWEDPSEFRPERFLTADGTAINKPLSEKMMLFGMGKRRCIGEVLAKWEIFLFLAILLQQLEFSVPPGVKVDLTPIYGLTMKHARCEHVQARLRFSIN

Potency, active:
COCCn1c(=O)c(-c2cccc(F)c2)nc2cncnc21 2000 nM
Cc1noc(C)c1-c1nccc(Nc2ccc(F)cc2)n1 398 nM
COc1ccccc1-c1cc(Nc2ccn[nH]2)ncn1 631 nM
Cc1cnc(CNc2nc(-c3ccccc3Cl)nc3ccccc23)cn1 6310 nM
CCNc1ncc2nc(-c3cccc(C#N)c3)c(=O)n(CCC#N)c2n1 631 nM
c1ccc(CNc2ccnc(-c3cccnc3)n2)cc1 251 nM
COc1ccccc1-c1cc(Nc2ccc(F)cc2)ncn1 2000 nM
CN(C)c1nc(-c2ccccc2C(F)(F)F)nc2ccccc12 251 nM
COc1ccccc1-c1nc(N(C)Cc2ccco2)c2ccccc2n1 501 nM
COc1cccc(-c2cncnc2NCc2cccs2)c1 1260 nM
c1ccc(Nc2ncncc2-c2ccoc2)cc1 1000 nM
COc1ccccc1CNc1ccnc(-c2c(C)noc2C)n1 398 nM
COc1ccc(CNc2ccnc(-c3cccnc3)n2)c(OC)c1 316 nM
Cc1cnc(CNc2ncnc3ccc(-c4ccc(C(=O)N(C)C)cc4)cc23)cn1 15800 nM
